Reference: PubChem BioAssay (NCATS)
Values joined by “and” are separate entries in the source; they are usually repeats but may differ in a detail not shown here. Identical values can stand only once. Results filed as inconclusive are left out. Active and inactive are the calls of the source. Calls come from the whole dose curve; as a rule, active = well fitted cell-killing curve with a large enough effect; inconclusive = small, poorly fitted or top-dose-only effect; inactive = no such curve, though single readings can be large or run the other way.

assay: qHTS of pediatric cancer cell lines to identify multiple opportunities for drug repurposing: Primary screen for SK-N-MC cells (AID 1347093); details: SK-N-MC viability, CellTiter-Glo luminescence, 48 h; series mostly up to 46 µM; activity change, negative = cytotoxic: at the top concentration
From the text: Drug repurposing or repositioning has been offered as a strategy for drug development in oncology programs. This approach has special potential for childhood cancers and other rare or orphan diseases, where the expected return on new drug development has been a disincentive to pharmaceuticals.
In this project we exploit the poly-pharmacology of drugs to discover new indications via phenotypic screening of a panel of 19 well-characterized cell lines derived from solid tumors seen in children and adolescents. The goal is to identify approved drugs with previously unrecognized anticancer properties that has the potential to reveal new mechanisms and biological processes involved in carcinogenesis or drug resistance. We employed a titration-based paradigm (quantitative high-throughput screening or qHTS), where all compounds were tested at multiple concentrations for their effect on cell viability. Concentration-response curves (CRCs) were derived directly from the primary screen, and both potency and efficacy values were used to identify compounds with robust bioactivity profiles. We screened the NIH Chemical Genomics Center (NCGC) Pharmaceutical Collection (NPC) and Mechanism Interrogation Plate (MIPE) small molecule collections of approved and investigational compounds against these cell lines; and measured metabolically active cells after 48 hours of compound treatment as a proxy for cell viability.
Assay Submitter: Nathalia J. Martinez, National Center for Advancing Translational Sciences, National Institutes of Health, Rockville, MD, USA; email: natalia.martinez@nih.gov
[1] Shen, M et al. Quantitative high-throughput phenotypic screening of pediatric cancer cell lines identifies multiple opportunities for drug repurposing. Oncotarget 2017 Dec 19;9(4):4758-4772. PMID 29435139.
The cells were obtained from University of North Carolina (UNC), Pediatric Preclinical Testing Program (PPT), and Coriell Institute (CI).
qHTS cell viability assay:
Cells were assayed in growth media at a density of 500-1,000 cells/well. Five microliters of cells were dispensed into 1,536-well, white, solid-bottom, TC-treated plates (Greiner Bio One) using a multidrop dispenser and incubated at 37 degrees C, 5% CO2, under a humidified atmosphere for 5 hours. Twenty-three nanoliters of compounds and controls (neutral control DMSO or positive control bortezomib at final concentration of 2.3 µM) were subsequently transferred by Kalypsys pintool. For primary screens, the MIPE collection was tested at 11-point dilutions (final concentrations range from 0.78 nM to 46 µM) and the NPC collection at 8-point dilutions (final concentrations range from 0.59nM to 46 µM). Compounds tested in follow-up screens were assayed at 11-point dilutions. Cells were incubated for 48 hours, followed by addition of 3 uL of CellTiter-Glo (Promega). After a 15 min incubation at room temperature, samples were analyzed for luminescence intensity using a ViewLux High-throughput CCD imager equipped with clear filters.
Potency is the fitted concentration of half-maximal effect.

| Structure (SMILES) | Potency | activity change, negative = cytotoxic |
| --- | --- | --- |
| CCCCCCNC(=O)n1cc(F)c(=O)[nH]c1=O | 16.6 µM (active) | – |
| CC1=NN(c2ccccc2)C(=O)C1 | inactive | – |
| C[C@@H]1C[C@H]2[C@@H]3CCC4=CC(=O)C=C[C@]4(C)[C@@]3(Cl)[C@@H](O)C[C@]2(C)[C@@]1(OC(=O)c1ccco1)C(=O)CCl | 2.96 µM (active) | – |
| COc1ccccc1OCC(O)COC(N)=O (stereo not given) | inactive | – |
| Cn1c(=O)c2c(ncn2CC(O)CO)n(C)c1=O (stereo not given) | inactive | – |
| CC(N)C12CC3CC(CC(C3)C1)C2 (stereo not given) | – | -4.06% (inactive) |
| C1CCC(C(CC2CCCCN2)C2CCCCC2)CC1 (stereo not given) | 11.9 µM (active) | – |
| O=C(O)CCn1c2c(c3ccccc31)C[C@H](NS(=O)(=O)c1ccc(F)cc1)CC2 | inactive | – |
| Cc1ccc(S(=O)(=O)N[C@@H](Cc2ccccc2)C(=O)CCl)cc1 | 7.43 µM (active) | – |
| CC1=CC(=O)c2ccccc2C1=O | 21.1 µM (active) and 148 nM (active) | – |
| C[C@@H](CN1CC(=O)NC(=O)C1)N1CC(=O)NC(=O)C1 | 23.7 µM (active) and 7.43 µM (active) | – |
| CC[C@H](C)C(=O)O[C@H]1C[C@@H](C)C=C2C=C[C@H](C)[C@H](CC[C@@H]3C[C@@H](O)CC(=O)O3)[C@H]21 | – | 10.5% (inactive) |
| COC(=O)Nc1nc2ccc(C(=O)c3ccccc3)cc2[nH]1 | 53.1 nM (active) and 332 nM (active) | – |
| OC(Cn1cncn1)(Cn1cncn1)c1ccc(F)cc1F | inactive | – |
| NC1(c2ccc(-c3nc4ccn5c(=O)[nH]nc5c4cc3-c3ccccc3)cc2)CCC1 | 332 nM (active) and 266 nM (active) | – |
| Cc1cccc(Nc2ccncc2S(=O)(=O)NC(=O)NC(C)C)c1 | inactive | – |
| O=C(O)CSCC(=O)NC1CCSC1=O (stereo not given) | inactive | – |
| Nc1ccc(S(=O)(=O)Nc2ccccn2)cc1 | – | 0.911% (inactive) |
| Nc1nc(N)nc(-c2cc(Cl)ccc2Cl)n1 | inactive | – |
| N=C(N)c1ccc(OCCCCCOc2ccc(C(=N)N)cc2)cc1 | 33.2 µM (active) | – |

| Structure (SMILES) | Potency | activity change, negative = cytotoxic |
| --- | --- | --- |
| COc1ccc2cc3[n+](cc2c1OC)CCc1cc2c(cc1-3)OCO2 | 8.41 µM (active) and 18.7 µM (active) | – |
| S=P(N1CC1)(N1CC1)N1CC1 | 3.72 µM (active) | – |
| CC(C)C[C@H](NC(=O)[C@H](CCc1ccccc1)NC(=O)CN1CCOCC1)C(=O)N[C@@H](Cc1ccccc1)C(=O)N[C@@H](CC(C)C)C(=O)[C@@]1(C)CO1 | 6 nM (active) and 5.9 nM (active) | – |
| Cc1onc(-c2ccccc2Cl)c1C(=O)N[C@@H]1C(=O)N2[C@@H]1SC(C)(C)[C@@H]2C(=O)O | inactive | – |
| C[C@@H]1CN(c2c(F)c(N)c3c(=O)c(C(=O)O)cn(C4CC4)c3c2F)C[C@H](C)N1 | inactive | – |
| COC(c1ccccc1)(c1ccccc1)[C@H](Oc1nc(C)cc(C)n1)C(=O)O | inactive | – |
| N[C@@H](Cc1ccc(O)c(O)c1)C(=O)O | 18.7 µM (active) | – |
| Cc1ncc([N+](=O)[O-])n1CCO | inactive | – |
| CCN(C)C(=O)Oc1cccc([C@H](C)N(C)C)c1 | inactive | – |
| CNCC[C@H](Oc1cccc2ccccc12)c1cccs1 | 1.05 µM (active) | – |
| COc1cc([C@@H]2c3cc4c(cc3[C@H](O)[C@H]3COC(=O)[C@H]23)OCO4)cc(OC)c1OC | 53.1 nM (active) and 1 nM (active) | – |
| COC(=O)Nc1nc2ccc(S(=O)c3ccccc3)cc2[nH]1 (stereo not given) | 376 nM (active) and 8.33 µM (active) | – |
| COc1cc(NS(=O)(=O)c2ccc(N)cc2)nc(OC)n1 | inactive | – |
| CC(C)(C)C(=O)OCOP(=O)(COCCn1cnc2c(N)ncnc21)OCOC(=O)C(C)(C)C | 188 nM (active) and 1 nM (active) | – |
| Cc1oc(=O)oc1CN1CCN(c2cc3c(cc2F)c(=O)c(C(=O)O)c2n3C(C)S2)CC1 (stereo not given) | inactive | – |
| NC(=O)N1c2ccccc2CC(=O)c2ccccc21 | inactive | – |
| CC(=O)[C@H]1CC[C@H]2[C@@H]3CC=C4C[C@@H](O)CC[C@]4(C)[C@H]3CC[C@]12C | inactive | – |
| COc1cc(NCc2ccc3nc(N)nc(N)c3c2C)cc(OC)c1OC | 332 nM (active) and 11.9 nM (active) | – |
| CNNCc1ccc(C(=O)NC(C)C)cc1 | inactive | – |
| CCCCc1oc2ccc(NS(C)(=O)=O)cc2c1C(=O)c1ccc(OCCCN(CCCC)CCCC)cc1 | 21.1 µM (active) | – |
